Experimental data as given in PubChem BioAssay (NCI).
Compounds without any hit were thinned out: in the full panel of roughly 83,000, 20% have a hit.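 Each cell line was grown in a 96-well plate and treated with one concentration of compound for 48 hours. Values below 10 were considered active.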 A number with no mark means an inactive call. The source made the active and inactive calls.

Each compound was assayed on A498 renal (assay: NCI-60 one-dose screen, 48 h (100 = growth as untreated, 0 = no growth, -100 = all killed)). Conditions: 10 µM unless noted.
Description: Growth inhibition of the A498 human tumor cell line is measured as a screen for anti-cancer activity. Cells are grown in 96 well plates and exposed to the test compound for 48 hours. Compounds are tested at a single concentration, which is 10^-5 M for most compounds. The reported endpoint is percent growth (GI% or GIPRCNT), where numbers from 0 - 100% represent growth inhibition, and numbers from -100% - 0 represent cell death. For example, a value of 40 represents 60% growth inhibition. A value of 0 means no net growth occurred over the course of the experiment. A value of -40 indicates 40% of cells at the beginning of the experiment died by the end of the experiment. A value of -100 means all cells are dead at the end of the experiment.
NCI-60 Human Tumor Cell Lines Screen was performed using the standard one-dose NCI protocol, which is described in more detail at https://dtp.cancer.gov/discovery_development/nci-60/default.htm.
Compounds with GIPRCNT values below 10 were considered active. Activity score was based on GIPRCNT using the following formula: […]
Score is 0 for GIPRCNT values of 100 or above, 50 for GIPRCNT values of 0, and 100 for GIPRCNT values of -100.
With `O=c1cc(-c2ccc3c(c2)OCCO3)oc2cc(Cl)ccc12` the growth was 8.97% (active).
Work on `COc1cc(C2CC(c3cccc(Nc4ccnc5cc(Cl)ccc45)c3)=NN2c2ccc(Cl)cc2)cc(OC)c1OC` (stereo not given) yielded a growth of 64.9%.
In the case of `COc1ccc([C@@H]2[C@@H](Cl)C(=O)N2c2cc(OC)c(OC)c(OC)c2)cc1C`, the growth is reported as -7.32% (active).
`CCCOC(=O)C1c2cc3c(cc2CC(C)C1C(=O)OCCC)OCO3` (stereo not given) was tested, and the growth was 99.8%.
With `COc1cc(Nc2ccnc3ccc(Br)cc23)cc(OC)c1OC` the growth was -7.03% (active).
For `Cc1ccc(N2C3c4ccccc4N(S(=O)(=O)c4ccc(C)cc4)C2c2ccccc2N3S(=O)(=O)c2ccc(C)cc2)cc1`, the growth was 97%.
`COc1ccc(-c2nc3ccc(Cc4ccc5nc(-c6ccc(OC)cc6)[nH]c5c4)cc3[nH]2)cc1` gave a growth of 102%.
With `CCSc1ccc([C@@H]2[C@@H](N)C(=O)N2c2cc(OC)c(OC)c(OC)c2)cc1` the growth was 3.94% (active).
`COc1ccccc1NC(=O)OCC12COCN1COC2` gave a growth of 80.5%.
For `CCCCCCCCCC1=NC(C)(C)CN1C(C)(C)CO`, the growth was 93%.
With `Cc1cc(O)ccc1C1=NN(c2ccc(S(N)(=O)=O)cc2)C(=O)CC1` the growth was -2.97% (active).
For `Cc1ccc(Nc2nc(NCCO)c3ccccc3n2)cc1C`, the growth was -11.9% (active).
`CCCCCCCCCCCCCC(=S)NCCCC[C@H](NC(=O)OCc1ccccc1)C(=O)Nc1ccccc1` gave a growth of 55.4%.
With `COc1ccc2[nH]c(O)c(/C=c3/ccc4c(c3)N=C(c3ccc(C(F)(F)F)cc3)N=4)c2c1` the growth was 71.7%.
`CNC(=O)c1cc(Oc2ccc(NC(=O)c3nc(S(C)(=O)=O)sc3-c3ccc(F)cc3)cc2)ccn1` gave a growth of 99.6%.
Work on `O=C(O)c1cn(-c2ccccc2)nc1-c1ccc(O)cc1` yielded a growth of 74.3%.
For `F`, the growth was -28.8% [6.87 mM] (active).
For `COc1ccccc1/C=N\NC(=S)Nc1ccc(F)cc1`, the growth was 67%.
In the case of `CC(OC(=O)Nc1cccc(Cl)c1)C(=O)O` (stereo not given), the growth is reported as 23.2%.
`OC(c1cc2c(Cl)cc(Cl)cc2c2cc(C(F)(F)F)ccc12)C1CCCCN1` (stereo not given) was tested, and the growth was 0.166% (active).
Work on `CN(C)c1ccc(/C=N/Nc2nnc3n2N=C(c2ccc(Cl)cc2)CS3)cc1` yielded a growth of 85.6%.
Work on `C=CCOc1c(Br)cc(Br)cc1Br` yielded a growth of 55.9%.
In the case of `O=C1/C(=C\c2cccn2Cc2ccc(Cl)cc2)c2ccccc2N1c1c(Cl)cccc1Cl`, the growth is reported as 98%.
`CC(C)(C)NC(=O)C(OC(=O)C1CCc2cc(F)ccc2O1)c1ccccc1Cl` (stereo not given) gave a growth of 90.7%.
Compound `COc1cccc(OCC(O)CN2CCN(c3ccccc3)CC2)c1` (stereo not given) has a growth of 90.6%.
Compound `COc1cccc(CC(C)=C(c2ccc(OCCCN(C)C)cc2)c2ccc(OCCCN(C)C)cc2)c1` has a growth of 18.6%.
`CNCc1ccccc1CN(CC(=O)Nc1ccc2c(c1)CC1(C2)C(=O)Nc2ncccc21)C(=O)C(C)(C)C` (stereo not given) gave a growth of 122%.
`COc1cc2c(cc1OC)C(=O)OC2` was tested, and the growth was 109%.
Work on `CCC(=O)NC(O)C(Cl)(Cl)C(C)Cl` (stereo not given) yielded a growth of 107%.
Compound `Fc1ccc2nc(-c3ccc(-c4noc(-c5ccc(Cl)cc5)n4)cc3)[nH]c2c1` has a growth of 81%.
Work on `CCCCN(CCCC)CCC(=O)c1ccc(OC)c2ccccc12` yielded a growth of 107%.
With `COc1cc(/C=C2\C(=O)Nc3ccc(N(C)C)cc32)cc(OC)c1OC` the growth was -18.2% (active).
For `CC(=O)c1c(O)c(C)c(O)c2c1OC1=CC(=O)/C(=C(/C)N)C(=O)C12C` (stereo not given), the growth was 74.1%.
With `CCCCn1cnc(-c2cc(-c3ccccc3)cc(C(F)(F)F)c2)n1` the growth was 70.9%.
In the case of `CC(=O)[C@@]1(O)[C@H](C)C[C@H]2[C@@H]3C=C(C)C4=Cc5c(cnn5-c5ccccc5)C[C@]4(C)[C@H]3[C@@H](O)C[C@@]21C`, the growth is reported as -16.8% (active).
Compound `Cc1c(-c2ccc(-c3ccccc3F)cc2)nc2ccc(F)cc2c1C(=O)O` has a growth of 80.9%.
`Nc1ccc(C(OC(=O)c2cc3ccccc3c(Cc3c(O)c(C(=O)OC(c4ccc(N)cc4)(c4ccc(N)cc4)c4ccc(N)cc4)cc4ccccc34)c2O)(c2ccc(N)cc2)c2ccc(N)cc2)cc1` was tested, and the growth was -3.31% (active).
Work on `NC(=O)c1noc(C(=O)c2ccccc2)c1N` yielded a growth of 72%.
In the case of `COc1ccc2[nH]cc(/C=C3\C(=O)Nc4ccccc43)c2c1`, the growth is reported as 40.5%.
`OC(c1cc2cc(Cl)ccc2c2cc(C(F)(F)F)ccc12)C1CCCCN1` (stereo not given) was tested, and the growth was 27.2%.
